Data taken from PubChem BioAssay (EPA / NIEHS).
“And” between values parts separate entries of the source, which are not always exact repeats. Identical values can stand only once. More than one record can exist for a structure, and the calls need not agree. The source made the active and inactive calls. The calls were made as follows: active = hit-call score of the fitted dose curve at least 0.9, where 1 is the maximum; inactive = score below 0.9.

Legend:
[1] = read-out: Actin alpha 1 (ACTA1), ACTA1 (gene 58); assay: BSK_MyoF_ACTA1: BioMAP Diversity Plus: MyoF Assay for Actin alpha 1 (ACTA1) Biomarker Activity (AID 2284244); details: primary human lung fibroblasts
Summary of the method: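 MyoF fibroblast system (human lung); a-SMA quantified via ELISA at 24 h; DMSO-normalised, gain-of-signal endpoint.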

[2] = read-out: Interleukin 2 (IL2), IL2 (gene 3558); assay: BSK_BT_xIL2: BioMAP Diversity Plus: BT Assay for Interleukin 2 (IL2) Biomarker Activity (AID 2284245); details: primary human B cells with PBMC
Summary of the method: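 Co-cultures of primary human B cells and PBMC are treated with chemical and sampled at 24 h. IL-2 secretion is quantified by Luminex xMAP, with DMSO-treated wells as baseline.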

[3] = read-out: Basic fibroblast growth factor (bFGF), FGF2 (gene 2247); assay: BSK_MyoF_bFGF: BioMAP Diversity Plus: MyoF Assay for Basic fibroblast growth factor (bFGF) Biomarker Activity (AID 2284246); details: primary human lung fibroblasts
Summary of the method: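 Fibroblasts from human lung, 24 h dosing. bFGF by ELISA; gain of signal over DMSO.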

[4] = read-out: Collagen IV, COL4A1 (gene 1282); assay: BSK_MyoF_CollagenIV: BioMAP Diversity Plus: MyoF Assay for Collagen IV Biomarker Activity (AID 2284247); details: primary human lung fibroblasts
Summary of the method: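 Lung fibroblasts (human primary) treated with chemicals were assayed after 24 h for Collagen IV using an ELISA, with DMSO serving as negative control and baseline for a positive-direction fit.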

[5] = read-out: Monokine induced gamma interferon (MIG), CXCL9 (gene 4283); assay: BSK_KF3CT_MIG: BioMAP Diversity Plus: KF3CT Assay for Monokine induced gamma interferon (MIG) Biomarker Activity (AID 2284248); details: primary human keratinocytes with fibroblasts
Summary of the method: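 Human keratinocyte–foreskin fibroblast co-culture; MIG measured by ELISA 24 h after chemical dosing, fitted upward versus DMSO. Cytotoxicity was assessed in parallel cultures by SRB total-protein staining read at 560 nm.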

[6] = read-out: Collagen I, COL1A1 (gene 1277); assay: BSK_hDFCGF_CollagenI: BioMAP Diversity Plus: hDFCGF Assay for Collagen I Biomarker Activity (AID 2284250); details: primary human foreskin fibroblasts
Summary of the method: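 Readout: Collagen I by ELISA after 24 h compound treatment of primary human foreskin fibroblasts. Endpoint analysed for increases relative to DMSO; total protein by SRB in parallel wells flagged cytotoxicity.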

[7] = read-out: Interferon-inducible T-cell alpha chemoattractant (ITAC), CXCL11 (gene 6373); assay: BSK_hDFCGF_ITAC: BioMAP Diversity Plus: hDFCGF Assay for Interferon-inducible T-cell alpha chemoattractant (ITAC) Biomarker Activity (AID 2284251); details: primary human foreskin fibroblasts
Summary of the method: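 I-TAC levels were read by ELISA on human dermal foreskin fibroblast primary cultures 24 h after dosing, analysed against DMSO in the positive direction. Cytotoxicity was assessed alongside by sulforhodamine B total-protein staining.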

[8] = read-out: Plasminogen activator inhibitor-1 (PAI1), SERPINE1 (gene 5054); assay: BSK_KF3CT_PAI1: BioMAP Diversity Plus: KF3CT Assay for Plasminogen activator inhibitor-1 (PAI1) Biomarker Activity (AID 2284252); details: primary human keratinocytes with fibroblasts
Summary of the method: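 In this co-culture of primary human keratinocytes and foreskin fibroblasts, PAI-1 was measured by ELISA at 24 h and fitted upward from DMSO.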

[9] = read-out: Monocyte Chemoattractant Protein-1 (MCP1), CCL2 (gene 6347); assay: BSK_IMphg_MCP1: BioMAP Diversity Plus: IMphg Assay for Monocyte Chemoattractant Protein-1 (MCP1) Biomarker Activity (AID 2284253); details: primary human endothelial cells with macrophages
Summary of the method: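 ELISA readout of MCP-1 at 24 hours in IMphg co-cultures of venular endothelial cells and macrophages, normalised to DMSO; parallel cultures stained with sulforhodamine B for overt cytotoxicity.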

Measured: AC50

NC(=O)C(F)(F)C(F)(F)C(F)(F)C(F)(F)F
not listed: [9]
inactive: all other assays above

O=C(Cl)C(F)(F)C(F)(F)C(F)(F)C(F)(F)C(F)(F)C(F)(F)C(F)(F)C(F)(F)F
active: [1] 23.6 µM and 43.7 µM and 30 µM | [4] 18.7 µM and 20.4 µM and 21.3 µM | [7] 20.4 µM and 48.2 µM and 30 µM | [8] 41.1 µM and 38.8 µM and 22.7 µM
not listed: [9]
inactive: all other assays above

C=CC(F)(F)C(F)(F)C(F)(F)C(F)(F)C(F)(F)C(F)(F)C(F)(F)C(F)(F)C=C
not listed: [9]
inactive: all other assays above

O=S(=O)(O)C(F)(F)C(F)(F)C(F)(F)C(F)(F)C(F)(F)C(F)(F)C(F)(F)F
not listed: [9]
inactive: all other assays above

FC(F)(F)C(F)(F)C(F)(F)C(F)(F)C(F)(F)C(F)(F)C(F)(F)I
active: [1] 3.33 µM | [4] 4.81 µM and 1.16 µM
not listed: [9]
inactive: all other assays above

O=C(O)C(F)(F)C(F)(F)OC(F)(F)F
inactive: all assays above

O=C(O)C(F)(F)C(F)(F)C(F)(F)C(F)(F)C(F)(F)C(F)(F)C(F)(F)C(F)(F)C(F)(F)C(F)F
inactive: [2] | [3] | [6]
active: [1] 38.1 µM and 36.2 µM | [4] 8.18 µM and 8.12 µM | [5] 49.3 µM and 48 µM | [7] 12.8 µM and 5.95 µM | [8] 19.3 µM and 13.8 µM | [9] 49.5 µM and 48.9 µM

O=C(CC(=O)C(F)(F)C(F)(F)F)C(F)(F)F
not listed: [9]
inactive: all other assays above

CCCCCCOC(=O)c1ccccc1O
inactive: [5] | [8]
active: [6] 18.7 µM and 10.1 µM | [7] 40.7 µM and 45.2 µM | [8] 17.4 µM

O=C(O)C(F)(F)C(F)(F)C(F)(F)F
not listed: [9]
inactive: all other assays above

FC(F)(F)C(F)(F)C(F)(F)N(C(F)(F)C(F)(F)C(F)(F)F)C(F)(F)C(F)(F)C(F)(F)F
not listed: [9]
inactive: all other assays above

FC(F)(F)C(F)(F)C(F)(F)C(F)(F)C(F)(F)C(F)(F)CCS
not listed: [9]
inactive: all other assays above

C=C(C)C(=O)OCC(F)(F)C(F)(F)C(F)(F)F
inactive: all assays above

O=C(O)C(F)(OC(F)(F)C(F)(OC(F)(F)C(F)(OC(F)(F)C(F)(F)C(F)(F)F)C(F)(F)F)C(F)(F)F)C(F)(F)F (centres undefined)
inactive: all assays above

OCCCC(F)(F)C(F)(F)C(F)(F)F
inactive: all assays above

O=C(O)C=C(C(F)(F)F)C(F)(F)F
active: [2] 10.1 µM and 5.58 µM
not listed: [9]
inactive: all other assays above

CCCCC(CC)COP(=O)(O)OCC(CC)CCCC (centres undefined)
active: [6] 20 µM | [7] 29.7 µM and 20 µM | [8] 31.1 µM and 26.6 µM
inactive: [5] | [6]

CCCCCCCCC(F)(F)C(F)(F)C(F)(F)C(F)(F)C(F)(F)C(F)(F)F
not listed: [9]
inactive: all other assays above

O=C(O)C(F)(F)C(F)(F)C(F)(F)C(F)(F)C(F)(F)C(F)(F)C(F)(F)C(F)(F)C(F)(F)C(F)(F)C(F)(F)C(F)(F)C(F)(F)F
inactive: [1] | [2] | [3] | [4] | [5] | [6] | [7] | [8] | [9]
active: [7] 5.22 µM

O=C(O)C(F)(F)C(F)(F)C(F)F
not listed: [9]
inactive: all other assays above

FC1CC(F)(F)C(F)(F)C1(F)F (centres undefined)
not listed: [9]
inactive: all other assays above

OCC(F)(F)C(F)(F)C(F)(F)C(F)F
active: [8] 1.23 µM
inactive: [1] | [2] | [3] | [4] | [5] | [6] | [7] | [8]

FC(F)(F)C(F)(F)C(F)(F)C(F)(F)C(F)(F)C(F)(F)C(F)(F)C(F)(F)F
not listed: [9]
inactive: all other assays above

C=CC(=O)OCC(F)(F)C(F)(F)C(F)(F)C(F)(F)COC(=O)C=C
active: [1] 8.86 µM and 9.38 µM | [2] 11.2 µM and 9.62 µM | [3] 18.2 µM and 14.5 µM | [4] 12.4 µM and 14.3 µM | [5] 21.5 µM and 29.6 µM | [7] 6.61 µM and 5.23 µM | [8] 23.3 µM and 43 µM
inactive: [6]

O=C(O)C(F)(F)C(F)(F)F
not listed: [9]
inactive: all other assays above

C=CC(=O)OCC(F)(F)C(F)(F)C(F)(F)C(F)(F)C(F)(F)C(F)(F)C(F)(F)F
not listed: [9]
inactive: all other assays above

COC(=O)CCC(F)(F)C(F)(F)C(F)(F)C(F)(F)F
not listed: [9]
inactive: all other assays above

O=C(O)C(F)(OC(F)(F)C(F)(OC(F)(F)C(F)(F)C(F)(F)F)C(F)(F)F)C(F)(F)F (centres undefined)
not listed: [9]
inactive: all other assays above

C=CC(F)(F)C(F)(F)C(F)(F)C(F)(F)C(F)(F)C(F)(F)C(F)(F)C(F)(F)F
inactive: all assays above

C=C(C)C(=O)OCC(F)(F)C(F)(F)C(F)(F)C(F)(F)C(F)(F)C(F)(F)C(F)(F)F
inactive: all assays above

FC(F)(I)C(F)(F)C(F)(F)C(F)(F)I
active: [1] 48.6 µM and 49 µM and 34.3 µM | [2] 54.7 µM and 47.8 µM and 43.6 µM | [3] 51.4 µM and 45.9 µM | [4] 50.6 µM and 50.7 µM and 51.6 µM | [5] 58.1 µM and 47.2 µM and 51.6 µM | [7] 29.2 µM and 46.2 µM and 52 µM | [8] 52.5 µM and 47 µM and 54.9 µM
inactive: [6]

CC(C)(C)C(=O)CC(=O)C(F)(F)C(F)(F)C(F)(F)F
not listed: [9]
inactive: all other assays above

O=S(=O)(OCC(F)F)C(F)(F)F
active: [8] 0.324 µM
inactive: [1] | [2] | [3] | [4] | [5] | [6] | [7] | [8]
